In PubChem BioAssay AID687031 (Broad Institute, 2013):
In all, about 1,400 compounds went through this assay and about 50 (4%) were called active.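 Rule for the calls: active = fitted curve reaches 30% CPE protection at or below the top valid dose, with every test run called active; inconclusive = test runs disagree, some active and some not; inactive = every test run inactive, including effects in the wrong direction.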 Only a sample is shown. Potency and affinity values are given separately.

Test: antiviral rescue of DENV2-infected BHK-21 cells – cell-based, ATP luminescence, cherry-pick, dose response (AID 687031);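 note: 0% = infected DMSO wells and 100% = uninfected cell wells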
Settings: BHK-21 DENV2 CPE protection, 5 d; series mostly up to 19.5 µM; CPE protection (higher = active): at the top concentration

CPE protection (higher = active), inactive:
COc1ccc(C(CCN2CCOCC2)c2c(OC)cc(OC)c3c(C)cc(=O)oc23)cc1 (stereo not drawn) 27.1%
CN1C[C@@H]2[C@@H]3C(=O)N(Cc4ccccc4)C(=O)[C@@H]3[C@](C)(C1=O)N2C(=O)c1ccc(C(C)(C)C)cc1 8.78%
Cc1ccc(S(=O)(=O)N2CCN(C(=O)COC(=O)Cc3ccc(Cl)cc3)CC2)c(C)c1 -8.53%
O=C(c1ccccc1Cc1ccccc1)N1CCN(S(=O)(=O)c2ccccc2)CC1 0.551%
O=C1[C@@H](Oc2ccccc2)[C@@H](c2ccncc2)N1c1ccncc1 -3.03%
Cc1ccc2ccc(C(Nc3ccccc3)c3ccccc3)c(O)c2n1 (stereo not drawn) -6.24%
Cc1ccc(CNC(=O)C2CCC(=O)N(CCc3ccccn3)C2)s1 (stereo not drawn) -1.35%
Cc1cccc(N2CCN(C(C(=O)NCc3ccccc3)c3ccc(F)cc3)CC2)c1C (stereo not drawn) -8.34%
CC1(C)CC(=O)N(CC(=O)O)c2ccccc2S1(=O)=O -20.4%
CCNC(=O)C[C@H]1CC[C@@H]2[C@H](COC[C@H](O)CN2Cc2ccc(Cl)c(Cl)c2)O1 12.1%
Cc1noc(C)c1S(=O)(=O)Nc1ccc2c(c1)C(=O)N([C@H](C)CO)C[C@H](C)[C@H](CN(C)C(=O)Nc1ccccc1)OCCCC[C@@H](C)O2 7.27%
Cc1noc(C)c1S(=O)(=O)Nc1ccc2c(c1)C(=O)N([C@@H](C)CO)C[C@@H](C)[C@@H](CN(C)C(=O)Nc1ccccc1)OCCCC[C@@H](C)O2 34% [at 10 µM]
CNc1cc(-c2ccc(O)cc2C)ncn1 -18%
O=C(C1CCOCC1)N1CC[C@@H]2[C@H]1c1cc(-c3cccc(F)c3)ccc1N[C@@H]2CO -4.08%
O=C(C1CC1)N1CC[C@@H]2[C@H]1c1cc(-c3ccc(F)cc3)ccc1N[C@@H]2CO 19.9%
Cc1ccc(S(=O)(=O)c2nnn3c2nc(N2CCOCC2)c2ccccc23)cc1C 18.2%
CCCN(CC(=O)Nc1ccccc1C)C(=O)C1CCN(S(=O)(=O)c2ccc(C)c(C)c2)CC1 6.3%
CCC(C)(C)C1CCc2[nH]nc(C(=O)NCc3ccccn3)c2C1 (stereo not drawn) 13.8% [at 10 µM]
O=C(NCc1ccccn1)C(=O)NCC1OCCN1S(=O)(=O)c1ccc(Br)cc1 (stereo not drawn) -4.64%
COc1ccc(CN(C)C[C@H]2OCCCC[C@@H](C)Oc3ccc(NC(=O)NC(C)C)cc3C(=O)N([C@H](C)CO)C[C@H]2C)cc1 13.6% [at 21 µM]
CN1c2ccc(-c3cccc(F)c3)cc2[C@H]2[C@H](CCN2C(=O)Cc2cccnc2)[C@H]1CO -9.94%
O=C(C1CCOCC1)N1C[C@@H]2[C@H](c3ccccc31)[C@H](CO)N2C(=O)c1ccccc1 -12.7%
CC(C)NC(=O)N1C[C@H]2[C@@H](c3ccccc31)[C@@H](CO)N2C(=O)c1ccccn1 6.1%
COc1ccc2ccccc2c1/C=N/NC(=O)c1ccccc1F 3.87%
Cc1ccccc1S(=O)(=O)N1CC[C@H]2[C@@H](CO)N(C)c3ccc(Br)cc3[C@H]21 2.06%
CCOc1ccc2[nH]c3ncccc3c(=O)c2c1 -4.21%
CC1(C(=O)NCc2cccs2)Cc2c(-c3cccc(C(F)(F)F)c3)ccnc2O1 (stereo not drawn) 17%
CCc1nnc(NC(=O)c2ccc(F)c(S(=O)(=O)N3CCCCC3)c2)s1 -19.2%
CN(C)CC(=O)Nc1ccc2c(c1)[C@H]1C[C@H](CC(=O)NC3CCCCC3)O[C@@H](CO)[C@H]1O2 0.976%
O=C(C[C@H]1C[C@@H]2c3cc(NC(=O)CC4CC4)ccc3O[C@@H]2[C@H](CO)O1)NCc1ccccc1 -5.22%
Cc1ccc(NCC(=O)N/N=C/c2cccc(Br)c2)cc1 7.97%
CCCCCC(=O)N1C[C@@H](n2cc(C3CC3)nn2)[C@H](O)C[C@@H]1c1ccccc1 -7.51%
Cc1ccccc1CN1C(=O)CN(S(C)(=O)=O)CC1(C)C(=O)NCc1ccccc1 (stereo not drawn) -24.2%
COCCNC(=O)C1CCC(CNS(=O)(=O)c2ccc(F)cc2)CC1 (stereo not drawn) -10.5%
CC(=O)Nc1cccc(C(=O)OC(C)C(=O)NC(=O)NC2CCCCC2)c1 (stereo not drawn) -3.28%
CCOC(=O)C1=C(C)NC(=O)NC1c1ccc(N(C)C)cc1 (stereo not drawn) -0.681%
N#C[C@@H]1[C@H](c2ccc(-c3ccccc3F)cc2)[C@H](CO)N1C(=O)C1CC1 -0.808% [at 21 µM]
Cc1ccc(S(=O)(=O)N2CCOCC2)cc1NC(=O)CN(C)CC(=O)Nc1cccc(F)c1 -5.13%
CCN(CC(=O)Nc1c(F)cccc1F)C(=O)C1CCN(S(=O)(=O)c2ccc(F)cc2)CC1 -5.16%
COc1ccc(-c2cc(C(=O)NCCCN3CCCC3=O)c3ccccc3n2)cc1 -27.2%
CSc1cccc(NC(=O)CC2Oc3ccccc3NC2=O)c1 (stereo not drawn) -0.118%
CCOc1ccc(N(CC(=O)NC2CCCC(C)C2C)S(=O)(=O)c2c(C)noc2C)cc1 (stereo not drawn) -13.2%
Cn1c(=O)c2[nH]c(CCCCc3nc4ccccc4[nH]3)nc2n(C)c1=O 6.76%
COc1ccc(CC(N)c2csc(NC(=O)c3ccc(OC)cc3)n2)cc1 (stereo not drawn) -8.87%
Nc1ccc(CC(N)c2csc(Nc3cc(Oc4ccccc4)ncn3)n2)cc1 (stereo not drawn) -9.32%
CC(C)SCc1cc(N2CCCC2)nc(-c2ccccc2)n1 -9.75%
COc1ccccc1-c1noc2c1C(=O)N(Cc1cn(Cc3ccccc3)nn1)CC2 6.91%
COc1ccc2ccccc2c1-c1sc(Nc2ccccc2)n[n+]1-c1ccc(F)cc1 -20%
CNC[C@@H]1OCCCC[C@H](C)Oc2ccc(NS(=O)(=O)c3c(C)noc3C)cc2C(=O)N([C@@H](C)CO)C[C@@H]1C 4.03%
O=C(NCc1cccs1)c1cccc(Nc2nc3ccc(Br)cc3[nH]2)c1 -1.49%
CC1CCCCC12NC(=O)N(CC(=O)NCc1cccs1)C2=O (stereo not drawn) 2.88%
CN(Cc1ccccc1)CC1CCCN(CCc2ccccc2F)C1 (stereo not drawn) 3.08%
CC(C)Cc1ccc(C(C)C(N)=NCCc2ccccc2)cc1 (stereo not drawn) 21.7%
CCN(C)C1CN(Cc2cn(Cc3ccc(F)cc3)nn2)S(=O)(=O)C1 (stereo not drawn) -3.5%
CCOc1ccc(Oc2nc(NCC(C)C)nc(OC)n2)nn1 -24.7%
NS(=O)(=O)c1ccc(CCNC(=O)C2CCCN2C(=O)c2cccs2)cc1 (stereo not drawn) -11.5%
O=C(NC(C(=O)N1CCCC1C(=O)NC1CCCC1)c1ccccc1)c1cccs1 (stereo not drawn) -11.5%
CCC(=O)N1CC2(C1)CN(C(=O)Nc1ccc(F)cc1)[C@H](CO)c1c2c2ccc(OC)cc2n1C 5.8%
Cc1ccc(-c2nc(N3CCN(C)CC3)c3ccccc3n2)cc1 12.5%
COc1ccc(/C=N/NC(=O)c2nc(-c3ccccc3)n(-c3ccccc3)n2)cc1OC 6.48%
CCNC(=O)C[C@H]1CC[C@H]2[C@@H](COC[C@H](O)CN2C(=O)c2cccnc2)O1 24.6%
CCCNC(=O)C[C@H]1CC[C@@H]2[C@H](COC[C@H](O)CN2C(=O)CC)O1 36.8%
Cc1ccc(SCCN2CCC(NC(=O)OCc3ccccc3)CCC2=O)cc1 (stereo not drawn) -8.36%
Cc1ccc(S(=O)(=O)Nc2ccc3c(c2)C(=O)N([C@@H](C)CO)C[C@@H](C)[C@H](CN(C)S(=O)(=O)c2ccc(Cl)cc2)OCCCC[C@@H](C)O3)cc1 -29.8%
Cc1cc(OCC(=O)NC2CC(C)(C)NC(C)(C)C2)c(C)cc1Br -5.56%
CCc1cc(=O)oc2cc(OCC(=O)NC3CC(C)(C)NC(C)(C)C3)ccc12 3.18%
CC1(C(=O)NCc2ccccc2)CN(S(C)(=O)=O)CC(=O)N1CCc1ccc(O)cc1 (stereo not drawn) -2.07%
CC(C)CC1NC(=O)c2ccccc2-n2c1nc1ccccc1c2=O (stereo not drawn) -9.6%
Cc1ccc(S(=O)(=O)N(C)CC(=O)Oc2ccc(-c3nnco3)cc2)cc1 -21.8% [at 10 µM]
N#Cc1cc2cc3c(cc2nc1Cl)OCCO3 -12.1%
CCN(CC)C1CCN(Cc2c(C(=O)N3CCCCCCC3)nc3ccc(Cl)cn23)C1 (stereo not drawn) -11.9%
O=C(CN1CCc2cc3c(cc2C1)OCCCO3)Nc1ccccc1 17.2%
CN(C)CCCNc1cc(O)c2ncccc2c1 -6.23%
C/C=C/c1ccc([C@@H]2[C@@H](CO)N(C(C)=O)[C@@H]2CNC(=O)CC2CC2)cc1 4.22% [at 21 µM]
O=C(NCC1CC1)c1onc(CSc2ccc(F)c(F)c2)c1C(=O)NCC1CC1 10.7%
COc1cc(C)nc(N2CCC(C(=O)NCC3CCCO3)CC2)n1 (stereo not drawn) 18.9%
O=C(NCCS(=O)(=O)N1CCN(c2ccccc2)CC1)C1CC1 14.1%
O=C(CCc1nnc(Cc2c[nH]c3ccccc23)o1)NCCC1CCCCO1 (stereo not drawn) 17.1%
COc1ccc(S(=O)(=O)N2CCCCC2c2cc(C(=O)Nc3ccccc3)no2)cc1 (stereo not drawn) 23%
COC(=O)N1CCCCC1c1cc(C(=O)Nc2ccccc2Cl)no1 (stereo not drawn) -13.9%
Cc1ccc([C@H]2C[C@@H](n3cc(-c4ccc(F)cc4)nn3)[C@H](O)CN2C(=O)c2cccs2)cc1 -9.7%
CCC(=O)N1CC[C@@H]2[C@@H](CO)Nc3ccc(-c4ccc(OC)cc4)cc3[C@@H]21 -14%
O=C(NCc1ccccc1)c1ccccc1 -3.58%
O=C(O)c1ccc(CNC(=O)C2CCCN2C(=O)OCc2ccccc2)cc1 (stereo not drawn) 1.02%
Cc1ccc(OCc2nnc(SCc3cc(=O)[nH]c4ccccc34)n2-c2ccccc2)cc1 -15.6%
CO[C@@H]1CN(C)C(=O)c2ccc(NC(=O)Nc3cc(F)ccc3F)cc2OC[C@@H](C)N(C(=O)c2ccccn2)C[C@H]1C 17.2% [at 21 µM]
CC1=C(C(=O)N(C)C)CC(CC(=O)NC2CCCCC2)C(=O)N1Cc1ccc(C(C)(C)C)cc1 (stereo not drawn) 17.7%
CN(CC(=O)Nc1cccc(F)c1)C(=O)c1ccccc1CCc1ccccc1 -11.4%
C[C@H](CO)N1C[C@H](C)[C@@H](CN(C)C(=O)C2CC2)Oc2cc(C#Cc3ccccc3)ccc2S1(=O)=O -7.48%
Cc1cc(OCc2cc(C(=O)N(C)C(C)c3ccccn3)no2)cc(C)c1Cl (stereo not drawn) -3.99%
COc1cc(C)ccc1OCc1cc(C(=O)NCCN2CCCC(O)C2)no1 (stereo not drawn) 4.9%
Cc1c(C(=O)N2CCCC2)oc2ccc(Br)cc12 -4.23%
C[C@@H]1CN([C@H](C)CO)C(=O)Cc2cc(NC(=O)CCCCCC(=O)Nc3ccccc3N)ccc2O[C@@H]1CN(C)Cc1ccc(C(F)(F)F)cc1 -7.66% [at 16 µM]
Cc1ccc(S(=O)(=O)NC(=O)C2(C)CCN2C(=O)Cc2cccs2)cc1 (stereo not drawn) -2.07%
C[C@H](NC(=O)c1ncn(Cc2ccccc2)c1C(=O)N[C@@H](C)c1ccccc1)c1ccccc1 -10.4%
C[C@H](CO)N1C[C@H](C)[C@H](CN(C)C(=O)Nc2ccc(C(F)(F)F)cc2)OCCCC[C@H](C)Oc2ccc(NS(=O)(=O)c3ccc(F)cc3)cc2C1=O 7.18%
O=S(=O)(c1ccc(F)cc1)N1CC[C@@H]2[C@H]1c1cc(-c3ccc(F)cc3)ccc1N[C@@H]2CO -24%
CCC(=O)N1CC[C@@H]2[C@H](CO)Nc3ccc(-c4cccc(C#N)c4)cc3[C@@H]21 22.9%
COc1cccc(C(O)c2nc(-c3cc(F)cc(F)c3)cs2)c1 (stereo not drawn) -22.6%
CC(NC(=O)CCc1ccccc1)c1ccc2c(c1)OCO2 (stereo not drawn) 1.74%
CC(CNC(=O)Cn1ccc(NC(=O)OCc2ccccc2)nc1=O)c1ccccc1 (stereo not drawn) -2.22%
CCCCCCN1CCN(C2CN(Cc3ccc(F)cc3)S(=O)(=O)C2)CC1 (stereo not drawn) -15.2%
O=C(c1cnccn1)N1CC[C@@H]2[C@@H](CO)Nc3ccc(-c4ccccc4F)cc3[C@@H]21 -9.44% [at 21 µM]
Nc1c(-c2ccccc2)nc2ncccn12 8.46%
CCOc1ccc(/C=N/NC(=O)c2ccccc2O)cc1CN1CC2CC(C1)c1cccc(=O)n1C2 (stereo not drawn) -7.87%
CCCc1cc(=O)oc2c(C)c(OCC(=O)N3C[C@H]4C[C@@H](C3)c3cccc(=O)n3C4)ccc12 -5.43%
COc1ccc(NS(=O)(=O)c2cccs2)cn1 5.62%
COc1cccc(OC)c1Nc1nc(C)nc2c1nnn2Cc1ccccc1Cl -19.1%
